Where “and” joins values, the source holds several entries; their conditions need not be identical. Identical values can stand only once. Results filed as inconclusive are left out. Some structures have more than one record in an assay (separate samples or runs), and their calls can disagree. Calls of active or inactive are those of the source. Unless noted, calls follow the shape of the dose curve; as a rule, active = well fitted curve in the direction sought with a large enough effect in the repeat runs; inconclusive = weak or mixed curves; inactive = no such curve, though single readings can be large; an effect the other way counts as inactive or inconclusive.
How the values were obtained:
[1] = molecular target: Retinoic acid receptor RXR-alpha (Homo sapiens) (UniProt P19793); experiment: qHTS assay to identify small molecule agonists of the RXR signaling pathway (AID 1159527; calls by dose curve; also: nearly all actives have a fitted effect of over 35% in size; also: potency is read from the fitted curve at half-maximal effect); settings: HEK293T RXRa-UAS-bla, beta-lactamase ratio, 16 h; series mostly up to 76.8 µM
Method in brief: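 Beta-lactamase reporter assay, agonist format. Engineered HEK 293T line, charcoal-stripped FBS at 2%, overnight (16 hr) exposure, fluorescence at 460 and 530 nm after 405 nm excitation.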

[2] = qHTS assay to identify small molecule agonists of the RXR signaling pathway - cell viability counter screen (AID 1159529); settings: RXR-alpha-bla HEK293T viability, CellTiter-Glo, 16 h; series mostly up to 76.8 µM; also: nearly all actives have a fitted effect of over 50% in size; also: potency is read from the fitted curve at half-maximal effect
Method in brief: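 Same-well viability check after the LiveBLAzer FRET read: CellTiter-Glo added, luminescence measured after 30 min at room temperature. Reporter HEK 293T cells had been treated with compounds for 16 hr following a 5 hr preincubation.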

[3] = qHTS assay to identify small molecule antagonists of the retinoid acid receptor (RAR) signaling pathway - cell viability counter screen (AID 1159551); settings: C3RL4 cells viability, ATP luminescence (CellTiter-Glo), 6 h; series mostly up to 92.4 µM; also: nearly all actives have a fitted effect of over 35% in size; also: potency is read from the fitted curve at half-maximal effect
Method in brief: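 In this counter screen, the RARE-luciferase line C3RL4 was exposed for 6 h at 37 C and 5% CO2 to compounds with retinol at 1 uM final. Cellular ATP, read by luminescence, served as the viability measure.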

[4] = qHTS assay to identify small molecule antagonists of the retinoic acid receptor (RAR) signaling pathway (AID 1159552; also: nearly all actives have a fitted effect of over 50% in size); settings: C3RL4 RARE luciferase reporter, retinol-stimulated, 6 h; series mostly up to 92.4 µM
Method in brief: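 Readout: luciferase luminescence, 30 min post-reagent at RT. Setup: C3RL4 RARE reporter cells, compounds plus retinol 1 uM final, 6 hr incubation at 37 C and 5% CO2.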

[5] = qHTS assay to identify small molecule agonists of the retinoic acid receptor (RAR) signaling pathway (AID 1159553); settings: C3RL4 RARE luciferase reporter, agonist, 6 h; activation: at 73.3 µM (top of the series) unless noted; also: potency is read from the fitted curve at half-maximal effect
Method in brief: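 In this cell-based screen, 1,000 C3RL4 cells per well were cultured overnight, dosed with test chemicals in DMSO for 6 hr, and assessed for RARE luciferase luminescence.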

[6] = qHTS assay to identify small molecule agonists of the estrogen related receptor (ERR) signaling pathway (AID 1224820); settings: ERR reporter cell line, luciferase agonist mode; series mostly up to 92.2 µM
Method in brief: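 An ERR cell line provided by NTP was seeded at 2,000 cells per well and allowed to settle for 6 h before compounds in DMSO were added. After 18 h at 37 C, luciferase activity was measured by One-Glo luminescence.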

[7] = tested on: estrogen-related receptor alpha (ERRalpha) with PGC-1alpha coactivator, human; experiment: qHTS assay to identify small molecule antagonists of the estrogen related receptor signaling pathway with the pleiotropic PPARgamma coactivator (PGC) (AID 1224821; calls by dose curve;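 also: lower luminescence signal means antagonism of PGC/ERR signalling; nearly all actives have a fitted effect of over 50% in size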); settings: ERR/PGC reporter cell line, luciferase, antagonist mode; series mostly up to 92.2 µM
Method in brief: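 A PGC/ERR cell line supplied by NTP is seeded, allowed 6 h at 37 C, and treated with test compounds in DMSO for 18 h. Signal is then measured as luciferase luminescence using One-Glo.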

[8] = qHTS assay to identify small molecule antagonists of the estrogen related receptor signaling pathway with the pleiotropic PPARgamma coactivator (PGC) cell viability counter screen (AID 1224822;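 also: potency is read from the fitted curve at half-maximal effect; viability read after 17.5 h compound exposure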); settings: ERR/PGC reporter cell line viability counter screen; series mostly up to 46.1 µM
Method in brief: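 17.5 h compound treatment of PGC/ERR cells at 37 C; readout CellTiter-Fluor fluorescence; run alongside the PGC/ERR antagonist screen to flag cytotoxic compounds.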

Measured: Potency

Chain of Retinoic acid receptor RXR-alpha (Homo sapiens) (P19793 whole entry, looked up): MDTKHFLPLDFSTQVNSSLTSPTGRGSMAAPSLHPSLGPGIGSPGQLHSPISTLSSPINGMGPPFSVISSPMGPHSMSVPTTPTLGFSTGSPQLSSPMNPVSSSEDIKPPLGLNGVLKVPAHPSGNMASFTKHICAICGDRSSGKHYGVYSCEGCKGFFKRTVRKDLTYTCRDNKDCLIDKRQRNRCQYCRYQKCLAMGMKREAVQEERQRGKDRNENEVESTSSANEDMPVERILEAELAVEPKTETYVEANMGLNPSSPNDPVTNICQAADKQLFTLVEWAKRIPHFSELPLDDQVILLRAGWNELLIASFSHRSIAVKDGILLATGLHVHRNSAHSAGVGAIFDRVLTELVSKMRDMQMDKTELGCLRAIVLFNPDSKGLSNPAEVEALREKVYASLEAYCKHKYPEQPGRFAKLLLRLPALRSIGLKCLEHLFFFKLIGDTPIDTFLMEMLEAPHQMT

CCOc1cc(Oc2ccc(C(F)(F)F)cc2Cl)ccc1[N+](=O)[O-]
inactive: [1] | [2] | [3] | [4] | [5]

Nc1cccnc1
inactive: [1] | [2] | [3] | [4] | [5]

c1ccc(P(c2ccccc2)c2ccccc2)cc1
inactive: [1] | [2] | [3]

Clc1nc(Cl)nc(Cl)n1
inactive: [1] | [2] | [3]

CC(C)(C)c1ccccc1O
inactive: [1] | [2] | [3]

CCC(C)c1ccc(O)cc1 (stereo unspecified)
inactive: [1] | [2] | [3]

COP(=O)(OC)OC
inactive: [1] | [2] | [3]

c1nc[nH]n1
inactive: [1] | [2]

O=[N+]([O-])c1cccc2ccccc12
inactive: [1] | [2] | [3] | [4] | [5]

Oc1cc(Cl)c(Cl)cc1Cl
inactive: [1] | [2] | [3]

NCc1cccnc1
inactive: [1] | [2] | [3] | [4] | [5]

O=C(NC(=O)c1c(F)cccc1F)Nc1ccc(Cl)cc1
inactive: [1] | [2] | [3] | [4]

O=C(O)C(F)(F)C(F)(F)C(F)(F)C(F)(F)C(F)(F)C(F)(F)C(F)(F)F
inactive: [1] | [2]

Oc1ccc(-c2ccccc2)cc1
inactive: [2] | [3] | [4]
5.42 µM (active) and inactive: [1]

COP(=S)(OC)Oc1cc(Cl)c(Cl)cc1Cl
inactive: [1] | [2] | [3] | [4] | [5]

CCN(CC)C(=O)SCc1ccc(Cl)cc1
inactive: [1] | [2] | [3] | [4]

C=CCc1ccc(OC)cc1
inactive: [1] | [2]

Nc1ccc(Cl)c(Cl)c1
inactive: [1] | [2]

COc1ccc(C=O)cc1
inactive: [1] | [2]

CCC(C)(C)c1ccc(O)cc1
inactive: [1] | [2] | [3]

CC(C)(c1cc(Cl)c(O)c(Cl)c1)c1cc(Cl)c(O)c(Cl)c1
inactive: [1] | [2] | [3]

CCN(N=O)C(N)=O
inactive: [1] | [2] | [3] | [4] | [5]

CCCCN(CCCC)N=O
inactive: [1] | [2] | [3]

O=Cc1ccco1
inactive: [1] | [2] | [3] | [4] | [5]

CNC(=O)Oc1cccc2c1OC(C)(C)O2
inactive: [1] | [2] | [3]

C=CC(=O)OCCO
inactive: [1] | [2]

c1ccc(NNc2ccccc2)cc1
inactive: [1] | [2] | [3] | [4]

CCCCCc1cc(O)cc(O)c1
inactive: [1] | [2]

c1ccc(-c2cccc(-c3ccccc3)c2)cc1
active: [5] 6.93 µM and 4.86 µM
inactive: [1] | [2] | [3] | [4]

C=CCN(CC=C)C(=O)C(Cl)Cl
inactive: [1] | [2] | [3]

CCC(C)c1cc([N+](=O)[O-])cc([N+](=O)[O-])c1O (stereo unspecified)
inactive: [1] | [2] | [3] | [4] | [5]

CCC(C)(c1ccc(O)cc1)c1ccc(O)cc1
inactive: [1] | [2] | [3]

CCCCC(CC)COC(=O)Cl (stereo unspecified)
inactive: [1] | [2] | [3] | [4] | [5]

CN(C)C(=O)Nc1ccc(Cl)cc1
inactive: [1] | [2]

C=C(C)C(=O)OCC1CO1 (stereo unspecified)
inactive: [1] | [2] | [3] | [4] | [5]

CCOC(=O)C(C)OC(=O)c1cc(Oc2ccc(C(F)(F)F)cc2Cl)ccc1[N+](=O)[O-] (stereo unspecified)
inactive: [1] | [2] | [3] | [4] | [5]

CCCCOCCOP(=O)(OCCOCCCC)OCCOCCCC
inactive: [1] | [2] | [3] | [4] | [5]

N#CCCCl
inactive: [1] | [2] | [4] | [5]

Oc1cc(Cl)ccc1Oc1ccc(Cl)cc1Cl
inactive: [1] | [6] | [7]
active: [2] 17.8 µM | [3] 31.4 µM | [8] 38.6 µM

Nn1cnnc1
inactive: [1] | [2] | [3] | [4] | [5]

CC1(C)C(C=C(Cl)Cl)C1C(=O)OC(C#N)c1cccc(Oc2ccccc2)c1 (stereo unspecified)
inactive: [1] | [2] | [4] | [5]

CCCCN(CC)c1c([N+](=O)[O-])cc(C(F)(F)F)cc1[N+](=O)[O-]
inactive: [1] | [2] | [3] | [4] | [5]

O=P(O)(O)CCCl
inactive: [1] | [2] | [3] | [4] | [5]

COC(=O)c1sccc1S(=O)(=O)NC(=O)Nc1nc(C)nc(OC)n1
inactive: [1] | [2] | [4] | [5]
